Among all 5,500 compounds or so, about 2,000 (36%) were called active. About 18% were inconclusive and are not listed. No stated cut-off is given here; in the data, active means normalized growth mostly below about 0.91 (no sharp cut-off); inconclusive means no clear call, values can overlap the other calls; inactive means mostly above about 0.92. The list shows a part of the results.
Test: chemical genetic growth profiling, strain panel (AID 1159580);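 further: tested at 20 µM; growth read once vehicle control cultures reached saturation at 30 °C; 1 = growth at the plate median or of vehicle wells; lower values mean less growth of the strain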
Conditions: growth OD

Measured: normalized growth

N#Cc1ccc2c(c1)N(CCCN1CCC(O)CC1)c1ccccc1S2
inactive: S. cerevisiae deletion strains, locus YJR075W, strain HOC1, hits give low values 1.03 | S. cerevisiae deletion strains, locus YKL009W, strain mrt4, hits give low values 1.01 | S. cerevisiae deletion strains, locus YKL068W, hits give low values 1.01 | S. cerevisiae deletion strains, locus YKL085W, strain MDH1 (second series), hits give low values 1.04 | S. cerevisiae deletion strains, locus YKL085W, strain MDH1, hits give low values 1.04 | S. cerevisiae deletion strains, locus YKL160W, strain elf1, hits give low values 0.998 | S. cerevisiae deletion strains, locus YKL190W, strain CNB1, hits give low values 1.01 | S. cerevisiae deletion strains, locus YKR001C, strain vps1, hits give low values 1.02 | S. cerevisiae deletion strains, locus YKR026C, strain gcn3, hits give low values 0.995 | S. cerevisiae deletion strains, locus YKR091W, strain srl3, hits give low values 0.995 | S. cerevisiae deletion strains, locus YLL001W, strain dnm1, hits give low values 0.996 | S. cerevisiae deletion strains, locus YLL026W, hits give low values 0.987 | S. cerevisiae deletion strains, locus YLL041C, strain sdh2, hits give low values 0.996 | S. cerevisiae deletion strains, locus YLR027C, strain aat2, hits give low values 0.992 | S. cerevisiae deletion strains, locus YLR039C, strain RIC1, hits give low values 1.08 | S. cerevisiae deletion strains, locus YLR058C, strain SHM2, hits give low values 1.01 | S. cerevisiae deletion strains, locus YLR102C, strain apc9, hits give low values 1.02 | S. cerevisiae deletion strains, locus YLR113W, strain HOG1, hits give low values 1.05 | S. cerevisiae deletion strains, locus YLR221C, strain rsa3, hits give low values 0.995 | S. cerevisiae deletion strains, locus YLR258W, strain gsy2, hits give low values 0.977 | S. cerevisiae deletion strains, locus YLR262C, strain YPT6 (second series), hits give low values 1.02 | S. cerevisiae deletion strains, locus YLR262C, strain YPT6, hits give low values 1.07 | S. cerevisiae deletion strains, locus YLR268W, strain sec22, hits give low values 1.01 | S. cerevisiae deletion strains, locus YLR320W, strain mms22, hits give low values 0.959 | S. cerevisiae deletion strains, locus YLR330W, strain CHS5, hits give low values 1 | S. cerevisiae deletion strains, locus YLR342W, strain FKS1 (second series), hits give low values 0.989 | S. cerevisiae deletion strains, locus YLR342W, strain FKS1, hits give low values 0.992 | S. cerevisiae deletion strains, locus YLR357W, strain rsc2, hits give low values 0.969 | S. cerevisiae deletion strains, locus YLR370C, strain arc18, hits give low values 0.994 | S. cerevisiae deletion strains, locus YLR371W, strain rom2, hits give low values 1.02 | S. cerevisiae deletion strains, locus YLR384C, strain iki3, hits give low values 0.986 | S. cerevisiae deletion strains, locus YLR418C, strain cdc73, hits give low values 1 | S. cerevisiae deletion strains, locus YML016C, strain PPZ1, hits give low values 1.01 | S. cerevisiae deletion strains, locus YML032C, strain rad52, hits give low values 1.01 | S. cerevisiae deletion strains, locus YML120C, strain ndi1, hits give low values 0.994 | S. cerevisiae deletion strains, locus YML124C, strain tub3, hits give low values 1.02 | S. cerevisiae deletion strains, locus YMR058W, strain fet3, hits give low values 0.999 | S. cerevisiae deletion strains, locus YMR078C, strain ctf18, hits give low values 1.02 | S. cerevisiae deletion strains, locus YMR125W, strain sto1, hits give low values 0.966 | S. cerevisiae deletion strains, locus YMR129W, hits give low values 0.997 | S. cerevisiae deletion strains, locus YMR205C, strain PFK2, hits give low values 0.935 | S. cerevisiae deletion strains, locus YMR223W, strain ubp8, hits give low values 1.01 | S. cerevisiae deletion strains, locus YMR231W, strain pep5, hits give low values 1 | S. cerevisiae deletion strains, locus YMR263W, strain SAP30, hits give low values 1.02 | S. cerevisiae deletion strains, locus YMR307W, strain GAS1, hits give low values 1.04 | S. cerevisiae deletion strains, locus YNL067W, strain RPL9B, hits give low values 1.01 | S. cerevisiae deletion strains, locus YNL071W, strain lat1, hits give low values 0.96 | S. cerevisiae deletion strains, locus YNL128W, strain TEP1, hits give low values 1.01 | S. cerevisiae deletion strains, locus YNL153C, strain GIM3, hits give low values 1 | S. cerevisiae deletion strains, locus YNL183C, strain NPR1, hits give low values 0.983 | S. cerevisiae deletion strains, locus YNL209W, strain ssb2, hits give low values 0.993 | S. cerevisiae deletion strains, locus YNL233W, strain BNI4, hits give low values 0.998 | S. cerevisiae deletion strains, locus YNL248C, strain rpa49, hits give low values 0.997 | S. cerevisiae deletion strains, locus YNL250W, strain rad50, hits give low values 1.04 | S. cerevisiae deletion strains, locus YNL271C, strain bni1, hits give low values 1.03 | S. cerevisiae deletion strains, locus YNL298W, strain CLA4, hits give low values 1.02 | S. cerevisiae deletion strains, locus YNL307C, strain MCK1, hits give low values 1 | S. cerevisiae deletion strains, locus YNL322C, strain KRE1 (second series), hits give low values 0.995 | S. cerevisiae deletion strains, locus YNL322C, strain KRE1, hits give low values 1.01 | S. cerevisiae deletion strains, locus YNR049C, strain mso1, hits give low values 0.991 | S. cerevisiae deletion strains, locus YNR052C, strain pop2, hits give low values 1.02 | S. cerevisiae deletion strains, locus YOL006C, strain TOP1, hits give low values 1.01 | S. cerevisiae deletion strains, locus YOL012C, strain htz1 0.994 | S. cerevisiae deletion strains, locus YOL147C, strain pex11, hits give low values 1.02 | S. cerevisiae deletion strains, locus YOR001W, strain rrp6, hits give low values 0.981 | S. cerevisiae deletion strains, locus YOR061W, strain CKA2, hits give low values 1.01 | S. cerevisiae deletion strains, locus YOR069W, strain VPS5, hits give low values 1.01 | S. cerevisiae deletion strains, locus YOR070C, strain gyp1, hits give low values 1.04 | S. cerevisiae deletion strains, locus YOR080W, strain dia2, hits give low values 0.987 | S. cerevisiae deletion strains, locus YOR083W, strain WHI5, hits give low values 1 | S. cerevisiae deletion strains, locus YOR106W, strain vam3, hits give low values 1 | S. cerevisiae deletion strains, locus YOR136W, strain idh2, hits give low values 1.03 | S. cerevisiae deletion strains, locus YOR144C, strain elg1, hits give low values 1.02 | S. cerevisiae deletion strains, locus YOR184W, strain ser1, hits give low values 1.03 | S. cerevisiae deletion strains, locus YOR231W, strain MKK1, hits give low values 1.08 | S. cerevisiae deletion strains, locus YOR265W, strain rbl2, hits give low values 0.98 | S. cerevisiae deletion strains, locus YOR270C, strain vph1, hits give low values 1.02 | S. cerevisiae deletion strains, locus YOR290C, strain snf2, hits give low values 0.973 | S. cerevisiae deletion strains, locus YOR316C, strain cot1, hits give low values 1.01 | S. cerevisiae deletion strains, locus YPL051W, strain arl3, hits give low values 1 | S. cerevisiae deletion strains, locus YPL055C, strain LGE1, hits give low values 1.02 | S. cerevisiae deletion strains, locus YPL078C, strain atp4, hits give low values 1 | S. cerevisiae deletion strains, locus YPL106C, strain sse1, hits give low values 0.963 | S. cerevisiae deletion strains, locus YPL240C, strain hsp82, hits give low values 1.01 | S. cerevisiae deletion strains, locus YPL241C, strain CIN2, hits give low values 1 | S. cerevisiae deletion strains, locus YPL256C, strain CLN2, hits give low values 1.07 | S. cerevisiae deletion strains, locus YPR119W, strain clb2, hits give low values 1.02 | S. cerevisiae deletion strains, locus YPR141C, strain kar3, hits give low values 1.02 | S. cerevisiae deletion strains, locus YPR163C, strain tif3, hits give low values 1.03 | S. cerevisiae deletion strains, locus YPR167C, strain met16, hits give low values 1.02 | S. cerevisiae deletion strains, strain wtn01, hits give low values 1.01 | S. cerevisiae strains, strain wild type, hits give low values 1.01

Source: PubChem BioAssay AID1159580 (chemical genetic matrix, 2015)
